Hits are enriched below; roughly 28% of the tested compounds scored in any of these assays.
CYP2C19 inhib: blocks human cytochrome P450 2C19. P33261. CYP2C19 Supersomes, luciferin-H EGE luminescence, 30 min. inhibition, % at 5 µM. actives 21% (n = 96,000). AID 778;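 active = CYP2C19 inhibition above a set limit at 5 µM in the primary screen, cut at about 50% in these data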;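 also: plate controls were negative control wells for no effect and 2.5 mM tranylcypromine positive control for full effect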
D1 allo mod: allosterically modulates the human D1 dopamine receptor; P21728; B-score at 10 µM; actives 5.9% (n = 58,000); HEK293 D1, CRE-luciferase, dopamine EC30 potentiation; actives deviate in either direction;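 active = luminescence count or its row- and column-corrected plate score outside the 99.7% band of the plate's sample wells, on either side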
CYP2C9 activ: increases human cytochrome P450 2C9 activity; recombinant CYP2C9, luciferin-H conversion, luminescence; active compounds read high; factor 1 = untreated enzyme, 0 = blocked; activation factor at 5 µM; P11712; actives 1.4% (n = 96,000); AID 1024;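 active = activation factor of 2 or more for CYP2C9 at a 5 µM dose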;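 also: 0 = sulfaphenazole-blocked wells and 1 = vehicle-only wells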
Target sequence (P11712 whole entry, looked up): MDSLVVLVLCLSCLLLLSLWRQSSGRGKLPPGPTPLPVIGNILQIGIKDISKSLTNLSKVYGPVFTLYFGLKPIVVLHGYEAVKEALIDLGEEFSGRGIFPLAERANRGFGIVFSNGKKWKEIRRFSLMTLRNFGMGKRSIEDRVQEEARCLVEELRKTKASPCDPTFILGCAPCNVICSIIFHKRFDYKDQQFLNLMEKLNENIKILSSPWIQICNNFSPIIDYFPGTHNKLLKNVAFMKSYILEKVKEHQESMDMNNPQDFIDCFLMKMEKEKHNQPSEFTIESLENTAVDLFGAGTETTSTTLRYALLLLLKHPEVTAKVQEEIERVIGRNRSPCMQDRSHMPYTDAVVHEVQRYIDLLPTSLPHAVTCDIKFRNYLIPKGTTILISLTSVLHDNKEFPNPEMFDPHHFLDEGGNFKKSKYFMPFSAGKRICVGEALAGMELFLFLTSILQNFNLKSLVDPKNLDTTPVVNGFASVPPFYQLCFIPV
hDAT+cocaine: human DAT dopamine uptake with cocaine, either direction; LLC-PK1 hDAT cells, [14C]-dopamine uptake with cocaine IC80; actives deviate in either direction; Q01959; B-score at 10 µM; AID 449768; actives 1.3% (n = 110,000);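 active = Z score or B-score, a plate-position-corrected score, falls beyond the plate's 99.7% confidence bounds, in either direction; inactive = both scores lie inside the 99.7% bounds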;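 also: scored against the spread of the other compound wells on the same plate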
CYP2C9 inhib: inhibitors of human CYP2C9. P11712. AID 777. inhibition, % at 5 µM. actives 20% (n = 96,000). CYP2C9 Supersomes, luciferin-H conversion, luminescence;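 active = blocking of liver enzyme CYP2C9 beyond about 50% at 5 µM, limit read from the data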
CYP2C19 activ: cytochrome P450 2C19 (human) activation; P33261; recombinant CYP2C19, luciferin-H EGE luminescence; active compounds read high; 0 = fully inhibited enzyme, 1 = untreated enzyme; activation factor at 5 µM; 96,000 tested, under 10 active;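 active = activation factor of at least 2 at 5 µM in the primary screen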;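 also: 0 = wells with 2.5 mM tranylcypromine and 1 = vehicle-only wells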
* = called active by the depositor; . = no result shown.

SMILES	CYP2C19 inhib	D1 allo mod	CYP2C9 activ	hDAT+cocaine	CYP2C9 inhib	CYP2C19 activ
CC(=O)Nc1ccc(NS(=O)(=O)c2ccc3ccccc3c2)cc1	99*	.	0.3	-0.76	75*	0
CN(C(=O)c1ccncc1)c1nnc(-c2cnccn2)s1	89*	-0.14	0	-1	97*	0.1
CCCS(=O)(=O)N1CCN(c2ccccn2)CC1	69*	-0.56	0.6	-1.7	40	0.3
Clc1ccc(Cn2ncc3c(NCCN4CCOCC4)ncnc32)cc1	28	-0.5	0.7	-0.72	25	0.7
O=C(c1cc(-c2ccc(Cl)cc2Cl)on1)N1CCOCC1	-1	-4.6*	1.1	0.54	-8	1
COc1cccc(-c2nn(-c3ccccc3)cc2C(=O)O)c1	7	0.4	0.8	1.8	15	0.9
COc1ccc(S(=O)(=O)n2ccc(-c3ccc(OCCN(C)c4ccccn4)cc3)n2)cc1	26	.	0.4	1.8	57*	0.7
CCc1ccc(NC(=O)C(C)Nc2ccc(S(=O)(=O)NC(C)=O)cc2)cc1 (stereo not given)	11	.	0.9	-0.18	10	0.9
CC(=O)CSc1nc2ccccc2s1	11	.	1.1	-1.1	-13	0.9
O=C(NCc1nc(-c2ccccc2)no1)c1ccc(Br)o1	72*	-0.18	0.9	0.37	5	0.3
CCN(CC)NC(=S)Nc1ccccc1	28	.	1.2	-0.039	-15	0.7
Clc1ccc(SCCn2cncn2)cc1	35	.	0.7	.	31	0.7
CCOc1cc(CNc2ccc(O)cc2)cc(Br)c1OCc1ccccc1F	34	.	1.1	-1.1	-14	0.7
COc1cccc(C(=O)NCc2nnc(SCC(=O)Nc3nccs3)n2-c2cccc(C)c2)c1	.	-0.18	.	-0.36	.	.
Cc1occc(=O)c1O	.	.	.	0.66	.	.
COc1cc(OC)c(C2=NOC(C(=O)NCCc3ccccc3)C2)cc1Cl (stereo not given)	62*	.	1.3	0.066	-28	0.4
Cc1nc(N2CCC(C)CC2)c2oc3ccccc3c2n1	67*	.	0.3	-0.87	70*	0.3
Cc1c(C2(O)C(=O)Nc3ccc(F)cc32)c(=O)n(-c2ccccc2)n1C (stereo not given)	-22	-0.39	0.7	-1.4	26	1.2
O=C(O)c1cc(NCc2ccc3c(c2)OCO3)ccc1N1CCOCC1	15	1.2	0.7	-0.096	27	0.8
Cn1cnnc1SCC(=O)c1ccc2c(c1)OCCO2	-13	.	1.2	-1.7	-20	1.1
O=C(N/N=C/c1ccncc1)c1cc([N+](=O)[O-])cc([N+](=O)[O-])c1O	56*	.	0	.	100*	0.4
CC(C)(C)NC(=O)CSc1nnnn1C(C)(C)C	21	-0.44	0.9	-0.35	8	0.8
COC(=O)c1ccccc1NC(=O)CSc1nnc(-c2ccc(OC)cc2)n1C	.	.	.	0.28	.	.
CCn1cc(C(=O)OCC(=O)Nc2c(C)n(C)n(-c3ccccc3)c2=O)c(=O)c2ccc(C)nc21	10	0.64	0.9	1.3	6	0.9
Cc1cc2c(cc1C)NC(c1c(C)n(C)n(-c3ccccc3)c1=O)C1=C(CC(C)(C)CC1=O)N2 (stereo not given)	-6	-0.56	1.2	0.73	-17	1.1
SMILES	CYP2C19 inhib	D1 allo mod	CYP2C9 activ	hDAT+cocaine	CYP2C9 inhib	CYP2C19 activ
Cc1cc(C)c(C#N)c(SCc2ccccc2)n1	.	.	.	-0.53	.	.
CCOC(=O)c1[nH]c(C)c(C(=O)NC2CCCC2)c1C	54*	0.67	0.6	-0.41	35	0.5
CC(Nc1ccc(Br)cn1)c1cc(Cl)ccc1O (stereo not given)	82*	0.32	0.1	.	86*	0.2
Cn1c(=N)c(S(=O)(=O)c2ccc(Cl)cc2)cc2c(=O)n3ccccc3nc21	.	4.8*	.	.	.	.
Cc1c(SCCO)c(=O)[nH]c2cc3c(cc12)OCO3	3	.	1	-0.055	2	1
CCNC(=O)c1ccc(-n2nc(C(F)(F)F)c3c2CCCC3)cc1	20	.	2.5*	-0.83	-146	0.8
CCN(N=Nc1cccc([N+](=O)[O-])c1)c1cccc([N+](=O)[O-])c1	31	.	0.4	-0.54	58*	0.7
Cn1nnnc1SCC(=O)Nc1ccccc1Cc1ccccc1	55*	1.9	0.4	-0.87	58*	0.4
Cc1cccc(-n2ccnc2SCC(=O)Nc2ccc3c(c2)OCCO3)c1	45	-1.4	0.3	1.8*	70*	0.6
COc1ccccc1-c1noc(CCC(=O)Nc2cc(C(F)(F)F)ccc2Cl)n1	68*	2.5	1.4	-0.36	-44	0.3
COC(=O)CNC(=O)c1c(-c2ccccc2Cl)noc1C	11	0.76	1	0.17	-5	0.9
Cc1cc(C)c2cc(CN(Cc3nnnn3C3CCCCC3)CC3CCCO3)c(=O)[nH]c2c1 (stereo not given)	86*	-0.36	0.4	1.3	55*	0.1
C/C=C\C(=O)Nc1cccc(C2=NOC3(C2)C[C@@H](C(N)=O)N(C(=O)c2ccc(OC)cc2)C3)c1 (stereo not given in full)	.	.	.	0.15	.	.
Cc1ccc(NC(=O)COn2nnc3ccc(S(=O)(=O)N(C)C)cc32)cc1F	89*	.	0	-0.64	98*	0.1
Cc1cc(Nc2ccccc2)nc(-c2ccccc2O)n1	-18	0.2	1	1	5	1.2
CCOC(=O)N1CCOCCOCCN(C(=O)OCC)CCOCC1	13	0.0028	0.9	1.3	13	0.9
CCn1cc(C(=O)NCc2cccnc2)c(=O)c2cc(F)c(N3CCN(C(=O)c4ccco4)CC3)cc21	16	.	0.3	1.7	68*	0.8
O=C(Nc1nnc(SCC(=O)N2CCCCC2)s1)c1cccs1	-8	-0.17	1	1.5	1	1.1
CN1C(=O)CC(N2CCN(c3ccc(Cl)c(Cl)c3)CC2)C1=O (stereo not given)	47	.	0.8	-0.64	17	0.5
CCOC(=O)CN1C(=O)C(O)(c2c(C)[nH]c3ccccc23)c2ccccc21 (stereo not given)	99*	.	0.1	.	94*	0
COC(=O)c1ccccc1NC(=O)CN(C)S(=O)(=O)c1ccc(OC)c(C)c1	100*	0.42	1.1	0.56	-14	0
COc1ccc(-c2nnc(SCc3nc4ccccc4s3)n2C(C)C)cc1	93*	.	0.6	3.9*	39	0.1
CCCCN(C)C1=Nc2cccc3cccc1c23	10	.	1.1	.	-6	0.9

High-throughput results (PubChem)
